The nature of assay [1]: ATG_E_Box_CIS: Attagene CIS-FACTORIAL HepG2 Assay for human Enhancer Box (E-box) (AID 2282936). The note with it: HepG2 E-box cis-reporter transcription, actives raise or lower the signal. The procedure, abridged: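 DMSO served as negative control and baseline for bidirectional fitting. Human hepatoma HepG2 cells, transiently transfected with cis-reporter constructs, were dosed 24 h; reporter mRNA read by RT-PCR and capillary electrophoresis.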

The nature of assay [2]: ATG_M_61_CIS: Attagene CIS-FACTORIAL HepG2 Assay for M61 Transcription Factor (Internal Marker) (AID 2282937). The note with it: HepG2 Attagene CIS-FACTORIAL M61 internal marker reporter; actives raise or lower the signal. The procedure, abridged:
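Fluorescence from labelled cDNA fragments, separated by capillary electrophoresis, quantifies reporter induction. HepG2 cells bearing transiently transfected cis-promoter MRTUs were incubated with test chemical for 24 h; DMSO defined baseline for gain/loss fitting.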

The nature of assay [3]: ATG_EGR_CIS: Attagene CIS-FACTORIAL HepG2 Assay for human Early Growth Response 1 (EGR1) (AID 2282938). The note with it: HepG2 Attagene CIS-FACTORIAL EGR reporter mRNA; actives raise or lower the signal. The method in brief: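 Cell-based multiplex transcription assay: HepG2 carrying transfected cis-element reporter units, 24 h chemical treatment. Fluorescence from capillary electrophoresis of RT-PCR products gives mRNA levels; fitting is bidirectional relative to DMSO.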

The nature of assay [4]: ATG_M_19_CIS: Attagene CIS-FACTORIAL HepG2 Assay for M19 Transcription Factor (Internal Marker) (AID 2282939). The note with it: HepG2 Attagene CIS-FACTORIAL M19 internal marker reporter; actives raise or lower the signal. The method in brief: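 HepG2 cells transiently transfected with cis-regulated multiplexed reporter units, dosed 24 h. Reporter mRNA quantified by RT-PCR and capillary electrophoresis; internal background marker fitted bidirectionally versus DMSO.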

Assay [5] in a line: ATG_Ets_CIS: Attagene CIS-FACTORIAL HepG2 Assay for human Erythroblast Transformation Specific (ETS) (AID 2282941). The note with it: HepG2 ETS cis-reporter transcription, actives raise or lower the signal. The procedure, abridged: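 HepG2 cells transfected with multiple cis-regulated reporter units measuring endogenous ETS-driven transcription, 24 h after dosing. Reporter mRNA quantified by RT-PCR with capillary electrophoresis; bidirectional fit relative to DMSO.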

The target in assay [6] is Hepatocyte nuclear factor 3-beta (Homo sapiens) (UniProt Q9Y261). Briefly: ATG_FoxA2_CIS: Attagene CIS-FACTORIAL HepG2 Assay for human Forkhead box A2 (FOXA2) (AID 2282942). The note with it: HepG2 cis-reporter transcription factor activity, 24 h; actives raise or lower the signal. The procedure, abridged: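 In transiently transfected human HepG2 cells, promoter-driven reporter mRNA levels after 24 h chemical exposure are determined via RT-PCR with capillary electrophoresis. DMSO serves as baseline for bidirectional fitting.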

Assay [7] can be described thus: ATG_FoxO_CIS: Attagene CIS-FACTORIAL HepG2 Assay for human Forkhead box O (FoxO) (AID 2282943). The note with it: HepG2 Attagene cis-reporter, FoxO element, mRNA; actives raise or lower the signal. The method in brief:
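Endogenous transcription factor activity read from multiplexed cis-promoter reporter transcripts in transiently transfected HepG2, 24 h after dosing. Reporter RNA measured via RT-PCR plus capillary electrophoresis of FAM-labeled products; gain or loss relative to DMSO.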

The nature of assay [8]: ATG_GATA_CIS: Attagene CIS-FACTORIAL HepG2 Assay for human GATA Binding Protein (AID 2282944). The note with it: HepG2 GATA cis-element reporter, Attagene multiplex mRNA; actives raise or lower the signal. The method in brief:
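HepG2 cells transiently transfected with multiplexed cis-element reporter units measure endogenous GATA activity; after 24 h compound exposure, reporter mRNA quantified by RT-PCR and capillary electrophoresis. Changes fitted in both directions vs DMSO.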

Assay [9] can be described thus: ATG_GLI_CIS: Attagene CIS-FACTORIAL HepG2 Assay for human Zinc Finger Protein GLI1 (AID 2282945). The note with it: HepG2, Attagene cis-factorial reporter mRNA, GLI element; actives raise or lower the signal. The procedure, abridged:
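Bidirectional curve fits relative to DMSO, using reporter mRNA levels from RT-PCR plus capillary electrophoresis. Cells were HepG2 transiently carrying cis-regulated reporter constructs, harvested 24 h after dosing.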

Assay [10] can be described thus: ATG_ISRE_CIS: Attagene CIS-FACTORIAL HepG2 Assay for human Interferon Regulatory Factor 1 (IRF1) binding to an Interferon-Stimulated Response Element (ISRE) (AID 2282948). The note with it: HepG2 ISRE cis-reporter (Attagene), mRNA transcription readout; actives raise or lower the signal. The method in brief: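 Transiently transfected HepG2 cells carrying cis-element reporter units, dosed 24 hours. Reporter mRNA quantified by RT-PCR, fluorescent primer extension, HpaI digestion and capillary electrophoresis. Bidirectional fitting relative to DMSO.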

The nature of assay [11]: ATG_M_32_CIS: Attagene CIS-FACTORIAL HepG2 Assay for M32 Transcription Factor (Internal Marker) (AID 2282949).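 Note: background control marker of the multiplexed CIS panel rather than a real target.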 The note with it: HepG2 Attagene cis-factorial M32 reporter, mRNA; actives raise or lower the signal. The method in brief: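 Following 24 h chemical exposure of HepG2 cells transiently expressing cis-promoter reporter constructs, reporter transcript levels were determined by RT-PCR with fluorescent labelling and capillary electrophoresis, then fitted bidirectionally against DMSO.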

The nature of assay [12]: ATG_M_06_CIS: Attagene CIS-FACTORIAL HepG2 Assay for M06 Transcription Factor (Internal Marker) (AID 2282950). The note with it: HepG2 Attagene CIS-FACTORIAL M06 internal marker reporter; actives raise or lower the signal. The procedure, abridged: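 Internal background marker within multiplexed cis-reporter HepG2 system. Cells transiently transfected, dosed 24 h; reporter mRNA measured by RT-PCR, HpaI digestion and capillary electrophoresis. Bidirectional fit relative to DMSO.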

For assay [13], the target named is Hypoxia-inducible factor 1-alpha (Homo sapiens) (UniProt Q16665). Kind of assay: ATG_HIF1a_CIS: Attagene CIS-FACTORIAL HepG2 Assay for human Hypoxia Inducible Factor 1 (HIF1A) (AID 2282951). The note with it: HepG2 Attagene cis-factorial HIF1a reporter transcription; actives raise or lower the signal. The procedure, abridged: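 In this multiplexed cell assay, HepG2 cells bearing transfected cis reporters are dosed for 24 h and reporter mRNA is read by RT-PCR plus capillary electrophoresis; signal increases and decreases are both scored against DMSO.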

Assay [14] deals with Hepatocyte nuclear factor 6 (Homo sapiens) (UniProt Q9UBC0). Kind of assay: ATG_HNF6_CIS: Attagene CIS-FACTORIAL HepG2 Assay for human Hepatocyte Nuclear Factor 6 (HNF6) (AID 2282952). The note with it: HepG2 Attagene cis-factorial HNF6 reporter transcription; actives raise or lower the signal. The method in brief: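 HepG2 cells transiently transfected with cis-element-driven multiplexed reporter units measuring endogenous transcription factor activity. After 24 h exposure, reporter mRNA quantified by RT-PCR, FAM-labelled fragments and capillary electrophoresis; bidirectional fitting versus DMSO.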

In assay [15] the target is Heat shock factor protein 1 (Homo sapiens) (UniProt Q00613). Briefly: ATG_HSE_CIS: Attagene CIS-FACTORIAL HepG2 Assay for human Heat Shock Transcription Factor 1 (HSE) (AID 2282953). The note with it: HepG2 HSE cis-reporter, Attagene RNA transcription; actives raise or lower the signal. The procedure, abridged: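 HepG2 cells transfected with cis-promoter reporter units sensing endogenous transcription factor activity; reporter mRNA quantified 24 h post-dose by RT-PCR and capillary electrophoresis of 6-FAM-labelled products. Bidirectional fitting against DMSO.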

A short description of assay [16]: ATG_MRE_CIS: Attagene CIS-FACTORIAL HepG2 Assay for human Metal Responsive Element (MRE) (AID 2282954). The note with it: HepG2 MRE cis-reporter transcription, Attagene multiplex; actives raise or lower the signal. The method in brief:
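After a 24 h chemical exposure, transiently transfected HepG2 cells yield RNA whose reporter sequences are amplified, FAM-labelled and sized by capillary electrophoresis. Curves are fitted bidirectionally relative to DMSO.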

The nature of assay [17]: ATG_PBREM_CIS: Attagene CIS-FACTORIAL HepG2 Assay for human Phenobarbital-responsive Enhancer Module (PBREM) (AID 2282955). The note with it: HepG2 PBREM cis-reporter, Attagene multiplexed transcription; actives raise or lower the signal. The procedure, abridged: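 After a 24 h incubation with test chemical, transfected HepG2 cells yield total RNA; reporter-specific RT-PCR products are fluorescently labelled, HpaI-digested and resolved by capillary electrophoresis against ROX size standards.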

Assay [18] can be described thus: ATG_GRE_CIS: Attagene CIS-FACTORIAL HepG2 Assay for human Glucocorticoid Response Elements (GRE) (AID 2282947). The note with it: HepG2 GRE cis-reporter, Attagene multiplex mRNA; actives raise or lower the signal. The method in brief:
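Assay uses human hepatoma HepG2 cells transfected with cis-promoter reporter units, exposed 24 h. mRNA from reporters detected by RT-PCR plus capillary electrophoresis; DMSO serves as negative control and baseline.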

The AC50 is the concentration giving half of the maximal activity seen.

The source made the active and inactive calls. Rule for the calls: active = hit-call score of the fitted dose curve at least 0.9, where 1 is the maximum; inactive = score below 0.9.

Sequence of Hepatocyte nuclear factor 6 (Homo sapiens) (Q9UBC0 whole entry, looked up, the tested form may be a part): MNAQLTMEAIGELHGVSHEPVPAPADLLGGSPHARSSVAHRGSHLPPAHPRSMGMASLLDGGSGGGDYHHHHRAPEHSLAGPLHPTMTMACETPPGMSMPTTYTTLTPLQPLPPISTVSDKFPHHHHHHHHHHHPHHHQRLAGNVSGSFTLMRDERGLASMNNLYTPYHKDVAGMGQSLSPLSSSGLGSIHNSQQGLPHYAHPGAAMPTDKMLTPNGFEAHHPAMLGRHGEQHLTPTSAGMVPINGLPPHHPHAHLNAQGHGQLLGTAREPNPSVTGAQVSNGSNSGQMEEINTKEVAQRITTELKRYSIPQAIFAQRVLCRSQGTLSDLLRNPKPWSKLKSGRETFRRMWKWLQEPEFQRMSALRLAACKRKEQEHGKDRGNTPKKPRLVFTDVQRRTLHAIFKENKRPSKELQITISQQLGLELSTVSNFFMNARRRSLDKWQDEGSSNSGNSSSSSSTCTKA
Sequence of Heat shock factor protein 1 (Homo sapiens) (Q00613 whole entry, looked up): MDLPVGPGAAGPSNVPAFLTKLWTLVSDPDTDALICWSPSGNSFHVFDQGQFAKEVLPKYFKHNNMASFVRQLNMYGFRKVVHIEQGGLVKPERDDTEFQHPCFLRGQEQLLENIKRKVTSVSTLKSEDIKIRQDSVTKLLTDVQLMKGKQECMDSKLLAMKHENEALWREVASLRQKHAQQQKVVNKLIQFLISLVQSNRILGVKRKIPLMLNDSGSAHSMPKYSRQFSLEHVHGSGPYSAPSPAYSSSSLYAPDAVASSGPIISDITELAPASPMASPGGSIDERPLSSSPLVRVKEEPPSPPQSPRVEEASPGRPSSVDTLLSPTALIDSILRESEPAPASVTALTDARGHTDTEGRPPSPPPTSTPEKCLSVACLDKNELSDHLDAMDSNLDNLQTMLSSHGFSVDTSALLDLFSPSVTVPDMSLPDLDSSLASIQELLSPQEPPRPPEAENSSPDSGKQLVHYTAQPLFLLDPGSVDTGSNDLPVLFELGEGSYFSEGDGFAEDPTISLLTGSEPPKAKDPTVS
Sequence of Hepatocyte nuclear factor 3-beta (Homo sapiens) (Q9Y261 whole entry, looked up): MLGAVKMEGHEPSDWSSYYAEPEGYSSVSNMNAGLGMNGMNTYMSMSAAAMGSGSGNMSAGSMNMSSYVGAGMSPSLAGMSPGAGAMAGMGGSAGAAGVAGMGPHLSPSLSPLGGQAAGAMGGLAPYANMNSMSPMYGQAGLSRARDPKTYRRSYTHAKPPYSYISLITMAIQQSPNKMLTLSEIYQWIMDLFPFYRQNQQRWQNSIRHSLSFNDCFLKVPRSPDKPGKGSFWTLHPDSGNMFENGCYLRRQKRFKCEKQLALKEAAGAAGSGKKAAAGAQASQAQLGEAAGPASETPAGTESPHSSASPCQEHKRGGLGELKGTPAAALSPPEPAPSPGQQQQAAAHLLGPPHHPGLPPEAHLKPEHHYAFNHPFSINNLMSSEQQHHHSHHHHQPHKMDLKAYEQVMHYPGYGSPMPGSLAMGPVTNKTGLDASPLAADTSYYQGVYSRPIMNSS
Sequence of Hypoxia-inducible factor 1-alpha (Homo sapiens) (Q16665 whole entry, looked up): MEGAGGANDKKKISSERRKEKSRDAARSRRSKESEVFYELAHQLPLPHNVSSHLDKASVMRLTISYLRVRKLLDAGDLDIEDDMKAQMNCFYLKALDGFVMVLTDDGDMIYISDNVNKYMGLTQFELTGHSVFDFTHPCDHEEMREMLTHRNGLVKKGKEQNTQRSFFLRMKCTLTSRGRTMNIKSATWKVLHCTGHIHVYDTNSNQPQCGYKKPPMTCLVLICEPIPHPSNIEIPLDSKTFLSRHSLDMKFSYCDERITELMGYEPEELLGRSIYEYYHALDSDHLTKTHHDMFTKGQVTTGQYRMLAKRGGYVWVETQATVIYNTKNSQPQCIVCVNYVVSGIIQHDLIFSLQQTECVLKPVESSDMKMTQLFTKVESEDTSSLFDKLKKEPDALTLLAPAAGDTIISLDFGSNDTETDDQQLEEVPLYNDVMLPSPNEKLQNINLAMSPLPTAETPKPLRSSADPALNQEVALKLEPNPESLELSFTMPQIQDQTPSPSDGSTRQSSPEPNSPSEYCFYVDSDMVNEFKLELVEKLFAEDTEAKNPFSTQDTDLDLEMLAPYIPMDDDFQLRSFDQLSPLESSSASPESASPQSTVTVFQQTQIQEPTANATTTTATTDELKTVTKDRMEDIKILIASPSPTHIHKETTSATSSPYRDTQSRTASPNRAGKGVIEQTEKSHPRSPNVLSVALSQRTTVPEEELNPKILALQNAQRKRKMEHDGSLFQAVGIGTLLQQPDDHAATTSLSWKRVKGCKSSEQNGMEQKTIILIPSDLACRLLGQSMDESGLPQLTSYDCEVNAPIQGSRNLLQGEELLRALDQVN

As for `CCC(=O)Nc1ccc(Cl)c(Cl)c1`, the result in assay [1], in assay [2], in assay [3], in assay [4], in [5] and in [6] was inactive. For the same compound, the outcome in [7], in assay [8], in assay [9], in assay [10], in assay [11] and in assay [12] was inactive. In addition, the outcome in [13], in [14], in assay [15], in [16] and in assay [17] was inactive.
In the case of `CCOP(=S)(Oc1cnc(C(C)(C)C)nc1)OC(C)C` (centres undefined), the AC50 is 27 µM (active) in assay [1]; 19.3 µM (active) in assay [3]; 50 µM (active) in assay [9]; 65.3 µM (active) in [16]; 21.2 µM (active) in [17]. Moreover, the result in [2], in [4], in assay [5], in [6], in assay [7] and in assay [8] was inactive. The call in [18], in [10], in assay [11], in assay [12] and in assay [14] was inactive.
`CCc1cnc(C2=NC(C)(C(C)C)C(=O)N2)c(C(=O)O)c1` (centres undefined): the result in [1], in assay [2], in assay [3], in assay [4], in [5] and in assay [6] was inactive. Also, the compound was called inactive in assay [7], in assay [8], in assay [9], in [18], in assay [10] and in assay [11]. Besides, the compound was called inactive in [12], in [14], in [15], in [16] and in [17].
On to `CN(C)[C@@H]1C(=O)C(C(N)=O)=C(O)[C@@]2(O)C(=O)C3=C(O)c4c(O)cccc4[C@@](C)(O)[C@H]3[C@H](O)[C@@H]12`, for which the result in assay [1], in assay [2], in assay [3], in assay [4], in [5] and in assay [6] was inactive. Also, the result in [7], in assay [8], in [9], in assay [11], in assay [12] and in assay [14] was inactive. In addition, the compound was classed as inactive in assay [15] and in assay [16].
In the case of `CCCOc1nn(C(=O)NS(=O)(=O)c2ccccc2C(=O)OC)c(=O)n1C`, the result in assay [1], in assay [2], in assay [3], in assay [4], in assay [5] and in [6] was inactive. Besides, the compound was called inactive in [7], in [8], in [9], in assay [18], in [11] and in assay [12]. For the same compound, the compound was classed as inactive in assay [13], in assay [14], in assay [15], in assay [16] and in assay [17].
On to `CCOC(=O)COc1cc(-c2nn(C)c(OC(F)F)c2Cl)c(F)cc1Cl`, for which the result in [1], in assay [2], in assay [3], in assay [4], in assay [5] and in assay [6] was inactive. For the same compound, the compound was called inactive in assay [7], in assay [8], in assay [9], in assay [18], in [11] and in [12]. Besides, the compound was classed as inactive in assay [14], in assay [16] and in [17].
`CC(=NC#N)N(C)Cc1ccc(Cl)nc1`: the result in [1], in assay [2], in assay [3], in assay [4], in assay [5] and in assay [6] was inactive. Besides, the compound was classed as inactive in assay [7], in [8], in assay [9], in [10], in assay [11] and in assay [12]. Moreover, the outcome in assay [13], in assay [14], in assay [15] and in assay [16] was inactive.
In the case of `CN(C)C(=O)Nc1cccc(C(F)(F)F)c1`, the result in assay [1], in assay [2], in assay [3], in [4], in assay [5] and in [6] was inactive. Also, the call in [7], in [8], in assay [9], in assay [10], in assay [11] and in [12] was inactive. Besides, the outcome in assay [13], in assay [14], in assay [15], in assay [16] and in [17] was inactive.

(Values after PubChem BioAssay (EPA / NIEHS).)
